Screening results deposited in PubChem BioAssay by National Center for Advancing Translational Sciences (NCATS).
Mito fusion act: mitochondrial division inhibition or fusion activation | actives 0.23% (n = 320,000) | Potency, µM (series often up to 46.1 µM), for inactives: top-dose growth rescue (activation), most hits filed as activators | S. cerevisiae fusion-defective mutant growth rescue, CellTiterGlo 48 h; note: % of control where 0% means no effect; nearly all actives have a fitted effect of over 45% in size
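S. cerevisiae fusion-defective temperature-sensitive mutants (e.g. fzo1-1, mgm1-5) grown 48 h at 37C in YPEG (ethanol/glycerol non-fermentable) medium with 23 nl compound per well; growth rescue read as CellTiterGlo luminescence.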
TDP-43 yeast inh: inhibitors of TDP-43 toxicity in yeast; Potency, µM (top dose mostly 46.1 µM), for inactives: top-dose growth rescue (activation), usual class: activators; TDP-43 expressing yeast growth rescue, BacTiter-Glo, 24 h; actives 1.8% (n = 410,000); note: % of control where 0% means no effect; nearly all actives have a fitted effect of over 50% in size
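Growth rescue of TDP-43-toxic yeast measured as ATP luminescence (BacTiter-Glo). Cells grown to mid-log in raffinose, induced in galactose at OD600=0.02, exposed to compound 24 hr at 30 deg C.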
FUS suppressor: FUS proteinopathy suppression in yeast; S. cerevisiae FUS-expressing, growth rescue, OD600, 24 h; Potency, µM (top dose mostly 76.6 µM), hits mostly activators; actives 0.24% (n = 390,000); AID 1347120;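 note: plate controls were DMSO vehicle for no effect and reference control for full effect; nearly all actives have a fitted effect of over 55% in size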
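Yeast FUS proteinopathy model; galactose-induced FUS (2%), starting OD 0.005. Cpds in dilution series, 24hr, 30C, 99% humidity. Abs 600 nm growth. Pos ctrl CP55940 (top 92uM final); neg ctrl DMSO.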
aSyn rescue: inhibitors of alpha-synuclein toxicity in yeast; Yeast expressing alpha-synuclein, growth rescue, BacTiter-Glo, 24 h; Potency, µM (series often up to 46.1 µM), for the others: top-dose growth rescue (activation), actives largely listed as activators; actives 0.14% (n = 370,000); AID 652106; note: % of control where 0% means no effect; nearly all actives have a fitted effect of over 65% in size
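Galactose-induced alpha-syn yeast (OD600=0.02, raffinose-pregrown) + pinned cpd, 24 hr, 30 deg C; growth by BacTiter-Glo luminescence. Growth restoration scores as activation.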
Abeta rescue: A-beta toxicity reversal in yeast. yeast expressing A-beta42, growth rescue, OD600, 48 h; response scale: 0% DMSO, 100% iron-clioquinol control. Potency, µM (titrated, usually from 46.1 µM), hits mostly activators. actives 0.063% (n = 410,000). AID 1347071; note: nearly all actives have a fitted effect of over 55% in size
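Growth rescue measured by 600 nm absorbance after 48 h yeast culture at 30 C with compound. Values normalized between DMSO and an equimolar ferric chloride plus clioquinol control.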
Starred values were filed as active, the others as inactive; i = inactive; ? = inconclusive; · = no result shown; ! = repeats disagree; [ ] = dose if it differs, or a comment. This is a sample that favours compounds with a hit; in the whole collection about 2.2% have one here. Calls come from the whole dose curve; as a rule, active = well fitted curve in the direction sought with a large enough effect; inconclusive = small, poorly fitted or top-dose-only effect, or another doubt; inactive = no such curve, though single readings can be large; an effect the other way counts as inactive or inconclusive. Potency is the fitted concentration of half-maximal effect.

SMILES	Mito fusion act	TDP-43 yeast inh	FUS suppressor	aSyn rescue	Abeta rescue
CC(C)CNS(=O)(=O)CC1NCc2cc3c(cc21)OCO3 (stereo not given)	·	·	i	·	·
CCOC(=O)c1cnc(-n2cc(C)cn2)nc1Nc1ccccc1OCC	-9%	20µM*	i	-15%	i
O=C(COC(=O)c1ccc2c(c1[N+](=O)[O-])C(=O)c1ccccc1C2=O)NC1CC1	-7%	3.5µM*	i	-46%	i
CC[C@H](C(=O)Nc1ccccc1N1CCCC1)c1ccccc1	·	·	i	·	·
CCOc1ccccc1C(=O)Nc1cccc(-c2ccc(N3CCOCC3)nn2)c1	-26%	16µM*	i	7%	?
C[C@@]12CCC3[C@@](CCC4[C@@]3(C)CCC[C@@]4(C)C(=O)O)(CC1=O)C2 (stereo not given in full)	17%	20µM*	i	5%	i
CCOc1ccc(-n2c(SCC(=O)c3ccccc3Cl)nnc2-c2ccncc2)cc1	·	·	18µM*	·	·
O=C(COC(=O)C1CCN(c2ccc(C(F)(F)F)cn2)CC1)NCc1ccccc1	-2%	22µM*	i	0%	i
CCC1CCCCN1S(=O)(=O)c1ccc(NC(=O)c2snnc2C)cc1 (stereo not given)	11%	?	i	-1%	i
COc1cccc(C(C)(O)c2nc(/C=C/c3ccccc3)cs2)c1 (stereo not given)	·	25µM*	i	?	i
CN1C(=O)/C(=C/c2cccc(Cl)c2)Sc2ccc(C(=O)N3CCOCC3)cc21	?	20µM*	i	16%	i
COCCn1c(SCC(=O)Nc2cccc(C)c2C)nc2c(oc3ccccc32)c1=O	·	9%	i	·	i
O=C1CC(c2ccccc2)=NO1	·	10µM*	i	16µM*	i
COc1cc(C=O)ccc1OCCOCCOc1c(C)cc(Cl)cc1Cl	4%	22µM*	i	23%	i[9.22 µM]
CCOC(=O)[C@@]12CCCC=C1N(CCc1ccc(Cl)cc1)C(=O)[C@H]2CC(=O)NCC1CCCCC1	·	·	i	·	·
COc1cccc(C(C)(O)c2nc(-c3cccc(C(=O)O)c3)cs2)c1 (stereo not given)	·	9%	i	-3%	i
O=C1ON=C(c2ccccc2)/C1=C/c1ccccc1	-6%	?	i	?	i
CC1(C(=O)NS(=O)(=O)c2ccc(Br)cc2)CCN1C(=O)C1(c2ccccc2)CC1 (stereo not given)	·	?	i	6%	i
COc1ccc(-c2nc(CSCC(=O)N3CCN(c4cc(Cl)ccc4C)CC3)c(C)o2)cc1	·	3%	?	·	i
COc1cc2c(cc1OC)C(c1cccc([N+](=O)[O-])c1)N(C(=O)CCC(=O)O)CC2 (stereo not given)	-9%	9%	i	1%	i
COc1ccc(-n2ncc(C(=O)NCc3ccccc3)c2C2CCN(C(=O)OC(C)(C)C)CC2)cc1	·	13%	?	·	i
O=C(CCl)N1c2ccccc2OCC1c1ccccc1 (stereo not given)	-1%	30%	i	11%	i
COC(=O)C[C@H]1CC[C@@H]2[C@@H](COc3ccc(NC(=O)Nc4ccccc4OC)cc3C(=O)N2C)O1	·	·	i	·	·
O=C(NCCSc1c[nH]c2ccccc12)c1ccc(Br)o1	8%	18µM*	i	10%	i
COc1ccc(S[C@]2(C(=O)N3CCN(c4ncccn4)CC3)CC(=O)N(C(=O)c3ccccc3)[C@@H]2c2ccc(OC)cc2)cc1	·	·	i	·	·
SMILES	Mito fusion act	TDP-43 yeast inh	FUS suppressor	aSyn rescue	Abeta rescue
CCNC(=O)C(C)Oc1ccc(Cl)cc1Cl (stereo not given)	-2%	-21%	i	3%	i
CCCCCCCCN1C(=O)[C@H](CC(=O)N2CCN(C(=O)c3ccco3)CC2)C[C@@]2(C(=O)OC)CCCCC=C12	·	14µM*	?	11%	i
COc1ccccc1NS(=O)(=O)c1ccc(OC)c(OC)c1	-4%	19%	i	0%	i
COC(=O)c1sccc1NC(=O)Nc1ccc(C)cc1C	-2%	13µM*	i	0%	i
O=C(Nc1ccc2c(c1)OCO2)OC1CCC12CCCCC2 (stereo not given)	·	·	i	·	·
CCCCNc1nc(N)nc(-c2cc(Cl)ccc2O)n1	-4%	?	i	-23%	i
COc1ccccc1N(C)S(=O)(=O)c1ccc(Cl)c(C(=O)Nc2cccc(C)n2)c1	25%	4%	i	7%	i
COc1cc(N=Nc2ccc(Br)cc2)cc(C=O)c1O	·	13µM*	i	-38%	i
O=C(CSc1nccn1Cc1ccc(F)cc1)Nc1nc2ccccc2s1	·	?	i	20µM*	?
Cn1cc(Br)c(C(=O)Nc2sc3c(c2C(N)=O)CCC3)n1	-2%	-12%	i	-13%	i
CCOC(=O)c1nnc(-c2ccccc2)nc1NCc1ccc(Cl)cc1	4%	13µM*	i	2%	i
O=C(/C=C/c1ccc(F)cc1)N1CCCc2ccccc21	-5%[9.22 µM]	18µM*	i	3%	i
CCCc1nnc(NC(=O)CCC(=O)O)s1	13µM*	0%	i	0%	i
CCC(C)NC(=O)C1CCCN(S(=O)(=O)c2ccc3c(c2)CC(C)N3C(=O)C2CC2)C1 (stereo not given)	3%	22%	i	1%	i
Oc1ccccc1C1CC(c2cccs2)=NC(c2cccc(Br)c2)N1 (stereo not given)	-2%	24%	i	-12%	i
CC(C)(O)c1[nH]c2ccc(C(F)(F)F)cc2c1C(C)(C)O	-9%	14µM*	i	4%	?
COC(=O)[C@]12C[C@H](CC(=O)N3CCC(c4ccccc4)CC3)C(=O)N(Cc3ccc4c(c3)OCO4)C1=C[C@H](C(C)C)O[C@@H]2C1CC1	·	·	i	·	·
O=C(c1ccc(N2CCN(C(=O)c3ccccc3Br)CC2)cc1)c1cccc(F)c1	1%	14µM*	i	19%	i
CN(C)CCNc1nccc(N2CCN(C)CC2)n1	·	·	·	-6%	·
N.N.O=C(O)C1(C(=O)O)CCC1.[Pt+2]	-8%	·	·	·	·
Cc1ccc(NC2=C(Cl)C(=O)OC2OC(=O)c2ccc(C)cc2)cc1 (stereo not given)	-2%	13µM*	i	0%	i
COc1ccc(C)cc1NC(=O)c1ccccc1NS(=O)(=O)c1ccc(Cl)s1	-14%	26%	i	-20%	i
O=C(O)c1cc([N+](=O)[O-])ccc1NCc1ccccc1	6%	18%	i	-1%	i
Cc1ccc2onc(CNC(=O)N3CCN(c4cccc(C)c4C)CC3)c2c1	·	20µM*	?	·	i
Clc1cccc(-c2nc3ccc(Br)cn3c2Cc2ccccc2)c1	·	?	i	-16%	i
Clc1ccccc1N/N=C/c1ccc2c(c1)OCO2	0%	18µM*	i	-20%	i
COC(=O)N/N=C/c1cc(Br)ccc1O	-3%	-5%	i	3%	i
